# Most compounds without a hit are left out; they make up all but 27% or so of the library.
# CYP2C9 inhib: blockers of cytochrome P450 2C9 activity – biochemical, luminescence, ADME assay, primary screen | CYP2C9 Supersomes, luciferin-H conversion | actives 20% (n = 96,000) | inhibition, % at 5 µM;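 active = blocking of liver enzyme CYP2C9 beyond about 50% at 5 µM, limit read from the data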
# Target sequence (P11712 whole entry, looked up): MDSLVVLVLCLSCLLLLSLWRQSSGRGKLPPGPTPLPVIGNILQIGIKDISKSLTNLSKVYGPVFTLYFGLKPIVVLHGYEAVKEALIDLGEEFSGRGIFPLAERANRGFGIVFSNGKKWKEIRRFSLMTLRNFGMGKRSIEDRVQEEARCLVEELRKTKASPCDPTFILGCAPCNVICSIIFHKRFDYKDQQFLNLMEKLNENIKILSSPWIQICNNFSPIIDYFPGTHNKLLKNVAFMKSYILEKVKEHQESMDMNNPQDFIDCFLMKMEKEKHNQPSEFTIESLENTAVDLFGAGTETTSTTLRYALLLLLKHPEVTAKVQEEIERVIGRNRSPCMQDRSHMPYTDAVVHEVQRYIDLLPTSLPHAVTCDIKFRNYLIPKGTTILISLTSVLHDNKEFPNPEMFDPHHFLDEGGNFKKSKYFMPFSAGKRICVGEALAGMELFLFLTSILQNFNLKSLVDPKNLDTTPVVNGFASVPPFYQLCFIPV
# CYP2C19 inh: blockers of cytochrome P450 2C19 activity – biochemical, luminescence, ADME assay, primary screen; P33261; CYP2C19 Supersomes, luciferin-H EGE luminescence, 30 min; inhibition, % at 5 µM; actives 21% (n = 96,000); AID 778, 2007;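 active = CYP2C19 inhibition above a set limit at 5 µM in the primary screen, cut at about 50% in these data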;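 also: plate controls were negative control wells for no effect and 2.5 mM tranylcypromine positive control for full effect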
# EphB4 antag: EphB4-ephrin-B2 interaction antagonists, primary screen, biochemical, TNYL-RAW peptide probe, fluorescence polarization | Ephrin type-B receptor 4 (Homo sapiens), P54760 | inhibition, % at 7 µM | EphB4 LBD / TNYL-RAW-Alexa532 peptide | actives 0.15% (n = 97,000);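 active = inhibition above the screen-wide mean inhibition plus 3 SD, cut at about 15% in these data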;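 also: 0% = DMSO wells and 100% = excess unlabeled TNYL-RAW peptide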
# CYP2C9 act: human CYP2C9 activators, primary screen, biochemical, luminescence. Cytochrome P450 2C9 (Homo sapiens), P11712. recombinant CYP2C9, luciferin-H conversion; stronger effect = higher value; factor 1 = untreated enzyme, 0 = blocked. activation factor at 5 µM. actives 1.4% (n = 96,000). AID 1024, 2008;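 active = activation factor of 2 or more for CYP2C9 at a 5 µM dose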;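 also: 0 = sulfaphenazole-blocked wells and 1 = vehicle-only wells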
# CYP2C19 act: human CYP2C19 activators, primary screen, biochemical, luminescence. recombinant CYP2C19, luciferin-H EGE luminescence; stronger effect = higher value; 0 = fully inhibited enzyme, 1 = untreated enzyme. activation factor at 5 µM. 96,000 tested, under 10 active. AID 1025, 2008;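 active = activation factor of at least 2 at 5 µM in the primary screen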;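 also: 0 = wells with 2.5 mM tranylcypromine and 1 = vehicle-only wells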
# Starred values were filed as active, the others as inactive; nt = no result given.
SMILES,CYP2C9 inhib,CYP2C19 inh,EphB4 antag,CYP2C9 act,CYP2C19 act
COc1ccccc1N1CCN(S(C)(=O)=O)CC1,2,19,-3,1,0.8
c1ccc(Cn2c(CSc3nnnn3-c3ccccc3)nc3ccccc32)cc1,2,2,2,1,1
COc1ccc(-c2cc(C(=O)Nc3c(C)nn(Cc4ccccc4Cl)c3C)no2)cc1OC,63*,15,0,0.4,0.8
Cc1ccc(S(=O)(=O)N/N=C/c2ccc(OC3CSC3)cc2)cc1,5,1,7,1,1
Cc1cc(C(=O)Nc2sc3c(c2C#N)CCC(C(C)(C)C)C3)no1 (stereo not drawn),34,7,3,0.7,0.9
COc1ccccc1OCCCn1c(=O)oc2ccccc21,32,100*,-8,0.7,0
Clc1cccc(Oc2ncc(CN3CCOCC3)s2)c1,16,82*,-7,0.8,0.2
Cc1ccc(-c2csc(NC(=O)CSc3nc(C)cc(=O)[nH]3)n2)cc1,82*,27,-5,0.2,0.7
O=C1C2C(c3ccccc3)C=CC(c3ccccc3)C2C(=O)N1c1ccncc1 (stereo not drawn),82*,97*,-2,0.2,0
S=C(NCc1ccccc1)NCc1ccccc1,-12,90*,5,1.1,0.1
CCOc1cc(S(=O)(=O)NC2CCCC2)ccc1Cl,-31,38,2,1.3,0.6
Cc1cccc(N(CC(=O)Nc2c(C)n(C)n(-c3ccccc3)c2=O)S(C)(=O)=O)c1,34,18,9,0.7,0.8
Cn1c(CCNC(=O)c2ccco2)nc2cc(NC(=O)C3CCCCC3)ccc21,nt,nt,1,nt,nt
FC(F)(F)c1ccc2c(c1)nc1n2CCCC1,-7,-8,3,1.1,1.1
COc1ccc(OC)c(C(O)c2coc3ccc(O)c(CN4CCOCC4)c23)c1 (stereo not drawn),54*,58*,nt,0.5,0.4
O=C(COC(=O)C1CC1)NCc1ccccc1Cl,18,70*,4,0.8,0.3
CCOc1cc(NC(=O)c2ccco2)c(OCC)cc1NC(=O)CCc1ccccc1OC,24,18,nt,0.8,0.8
CCC(CC)C(=O)c1c[nH]c(C(=O)NCCc2ccccn2)c1,-6,-4,-1,1.1,1
O=C(NNC(=O)c1ccccc1-n1cccc1)c1cccc(Cl)c1,29,7,3,0.7,0.9
CCOC(=O)C1[C@H]2C(=O)N(CCCOC)C[C@]23C=C[C@H]1O3 (stereo partly drawn),3,-2,0,1,1
CC1(C)C(=O)N(OCc2ccccc2)C(C)(C)C(=O)N1OCc1ccccc1,36,57*,0,0.6,0.4
CCN1CCN(S(=O)(=O)c2ccc3ccccc3c2)CC1,-102,71*,0,2*,0.3
Cc1nc(CSc2ccc(Cl)cc2)cc(NCc2ccccc2)n1,91*,85*,2,0.1,0.2
C=CCn1c(=O)c2ccccc2n2c(SCc3csc(-c4ccccc4)n3)nnc12,25,29,nt,0.7,0.7
CCOC(=O)c1sc(NC(=O)CSc2ncn[nH]2)c(C#N)c1C,82*,79*,-6,0.2,0.2
SMILES,CYP2C9 inhib,CYP2C19 inh,EphB4 antag,CYP2C9 act,CYP2C19 act
O=C(NCCc1ccccc1)C1CCN(S(=O)(=O)c2cccc3nonc23)CC1,-128,19,6,2.3*,0.8
CCC(=O)Nc1cc(-c2nn(C)c(=O)c3ccccc23)ccc1OC,15,40,1,0.8,0.6
COc1cc(/C=N/N=C2\CC3CCC2(C)C3(C)C)ccc1O (stereo not drawn),19,16,9,0.8,0.8
Cc1ccnc(NS(=O)(=O)c2ccc(NS(=O)(=O)Cc3ccccc3)cc2)n1,5,-6,5,0.9,1.1
S=c1[nH]nc(-c2cnccn2)n1-c1ccccc1,-5,-8,1,1.1,1.1
COc1ccccc1Oc1coc2cc(O)ccc2c1=O,-96,7,-1,2*,0.9
O=C(Nc1cc(C(F)(F)F)ccc1N1CCOCC1)c1ccco1,-14,-11,7,1.1,1.1
Cc1cccc(C(=O)Nc2ncc(CN3CCOCC3)s2)c1,-1,12,-6,1,0.9
Cc1cc(C)n2nc(SCc3nc4ccccc4[nH]3)nc2n1,20,71*,1,0.8,0.3
Cc1csc(-c2cnn(-c3ccccc3)c2NC(=O)c2ccccc2)n1,4,-12,-3,1,1.1
O=C(Cc1cccs1)Nc1nc2ccccc2s1,50,56*,1,0.5,0.4
O=C1c2ccccc2C(=O)N1SC1CCCCC1,82*,25,0,0.2,0.8
CCOc1cc(S(=O)(=O)N2CC=C(c3ccc(F)cc3)CC2)c(OCC)cc1-n1cnnn1,93*,11,7,0.1,0.9
COc1cccc(NC(=O)CCNC(=O)Cn2ccc3ccccc3c2=O)c1,71*,35,2,0.3,0.7
O=C(CCNS(=O)(=O)c1ccc(Br)cc1)NCc1ccc2c(c1)OCO2,-6,22,-2,1.1,0.8
COCCN1C=C(C(=O)OC)C(c2ccc3c(c2)OCO3)C(C(=O)OC)=C1,70*,74*,3,0.3,0.3
COc1cc(NS(C)(=O)=O)c(OC)cc1NC(=O)c1ccccc1,-145,-9,4,2.5*,1.1
CCCCN(C)C(=O)c1coc(=O)c2ccccc12,-1,10,-2,1,0.9
CCOc1cc(C(=S)N2CCOCC2)ccc1OS(=O)(=O)c1ccc(NC(C)=O)cc1,61*,71*,1,0.4,0.3
Oc1ccc(-c2nc3ncccn3c2Nc2ccc3c(c2)OCO3)cc1,59*,44,5,0.4,0.6
COc1cccc(Cn2c(N)c(C#N)c3nc4ccccc4nc32)c1OC,17,25,1,0.8,0.7
CS(=O)(=O)N(CC(=O)N1CCN(c2cccc(Cl)c2)CC1)C1CCCCC1,32,27,3,0.7,0.7
COc1ccccc1NC(=O)c1ccc(S(=O)(=O)N2CCCC2)cc1,24,5,1,0.8,1
COc1ccc(S(=O)(=O)N(CC(=O)NCc2ccco2)c2ccccc2)cc1OC,9,91*,7,0.9,0.1
COc1ccc(CCNC(=O)c2sc3cc(C)ccc3c2Cl)cc1,56*,50*,-4,0.4,0.5
CC(C)(O)P(C)(=O)c1ccccc1 (stereo not drawn),0,-6,-6,1,1.1
